PubChem BioAssay (EPA / NIEHS)
Inconclusive results are not listed. Active and inactive are the calls of the source. The calls were made as follows, unless noted: active = hit-call score of the fitted dose curve at least 0.9, where 1 is the maximum; inconclusive = response in the unintended direction; inactive = score below 0.9.

How the values were obtained:
[1] = ATG_TCF_b_cat_CIS: Attagene CIS-FACTORIAL HepG2 Assay for human T-Cell-Factor with beta-catenin (TCF/b-cat) (AID 2282965; active = hit-call score of the fitted dose curve at least 0.9, where 1 is the maximum; inactive = score below 0.9); conditions: HepG2 TCF/beta-catenin cis-reporter transcription, actives raise or lower the signal
Outline: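 Endogenous transcription factor activity is captured through cis-promoter reporter constructs transiently introduced into human HepG2 liver cells. Induced reporter mRNA is measured after 24 h and fitted bidirectionally relative to DMSO.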

[2] = ATG_TAL_CIS: Attagene CIS-FACTORIAL HepG2 Assay for human TAL Basal Promoter (AID 2282966; active = hit-call score of the fitted dose curve at least 0.9, where 1 is the maximum; inactive = score below 0.9;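 also: background control endpoint measuring basal TAL promoter reporter mRNA not a specific factor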); conditions: HepG2 Attagene cis-factorial TAL promoter reporter; actives raise or lower the signal
Outline: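 Steps: transfect HepG2 with multiple reporter transcription units; dose 24 h; isolate RNA, reverse-transcribe, PCR-amplify, label with 6-FAM, digest with HpaI; resolve by capillary electrophoresis. Bidirectional fitting against DMSO baseline.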

[3] = ATG_TGFb_CIS: Attagene CIS-FACTORIAL HepG2 Assay for human Transforming Growth Factor (TGF) (AID 2282967; active = hit-call score of the fitted dose curve at least 0.9, where 1 is the maximum; inactive = score below 0.9); conditions: HepG2 Attagene CIS TGFb reporter, mRNA transcription; actives raise or lower the signal
Outline: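 Liver HepG2 line, cis-factorial reporter panel, 24 h dosing. Quantitation: RT-PCR products labeled with 6-FAM, cut with HpaI, resolved by capillary electrophoresis; DMSO-referenced bidirectional analysis.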

[4] = ATG_VDRE_CIS: Attagene CIS-FACTORIAL HepG2 Assay for human Vitamin D Receptor Element (VDRE) (AID 2282968; active = hit-call score of the fitted dose curve at least 0.9, where 1 is the maximum; inactive = score below 0.9); conditions: HepG2 VDRE cis-reporter transcription, actives raise or lower the signal
Outline: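 In transiently transfected HepG2 liver cells, gain or loss of reporter mRNA after 24 h exposure is scored relative to DMSO, using fluorescence detection by capillary electrophoresis of RT-PCR products.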

[5] = molecular target: Nuclear receptor subfamily 1 group I member 3 (Homo sapiens) (UniProt Q14994); assay: ATG_CAR_TRANS: Attagene TRANS-FACTORIAL HepG2 Assay for human Constitutive Androstane Receptor (CAR) (AID 2282969); conditions: HepG2 Attagene TRANS-FACTORIAL CAR reporter;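 also: activators raise reporter mRNA above DMSO so AC50 marks induction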
Sequence of Nuclear receptor subfamily 1 group I member 3 (Homo sapiens) (Q14994 whole entry, looked up, the tested form may be a part): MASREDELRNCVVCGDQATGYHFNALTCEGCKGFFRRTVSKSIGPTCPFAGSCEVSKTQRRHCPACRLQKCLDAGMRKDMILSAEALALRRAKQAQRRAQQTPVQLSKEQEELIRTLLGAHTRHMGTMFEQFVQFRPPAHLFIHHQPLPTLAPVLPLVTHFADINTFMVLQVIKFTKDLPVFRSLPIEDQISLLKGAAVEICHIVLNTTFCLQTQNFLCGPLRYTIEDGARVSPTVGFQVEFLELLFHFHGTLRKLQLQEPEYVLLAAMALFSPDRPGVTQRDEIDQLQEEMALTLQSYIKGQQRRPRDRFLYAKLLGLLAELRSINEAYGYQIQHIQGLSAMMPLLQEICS
Outline: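 Readout is reporter mRNA induction, quantified by fluorescent primer extension and capillary electrophoresis after RT-PCR. Cells were HepG2 transiently carrying chimeric NR-Gal4 constructs with GAL4-UAS reporters, treated for 24 h; activity scored upward from DMSO.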

[6] = molecular target: X-box-binding protein 1 (Homo sapiens) (UniProt P17861); assay: ATG_Xbp1_CIS: Attagene CIS-FACTORIAL HepG2 Assay for human X-box Binding Protein 1 (XBP1) (AID 2282972; active = hit-call score of the fitted dose curve at least 0.9, where 1 is the maximum; inactive = score below 0.9); conditions: HepG2 XBP1 cis-element reporter, Attagene multiplex; actives raise or lower the signal
Sequence of X-box-binding protein 1 (Homo sapiens) (P17861 whole entry, looked up): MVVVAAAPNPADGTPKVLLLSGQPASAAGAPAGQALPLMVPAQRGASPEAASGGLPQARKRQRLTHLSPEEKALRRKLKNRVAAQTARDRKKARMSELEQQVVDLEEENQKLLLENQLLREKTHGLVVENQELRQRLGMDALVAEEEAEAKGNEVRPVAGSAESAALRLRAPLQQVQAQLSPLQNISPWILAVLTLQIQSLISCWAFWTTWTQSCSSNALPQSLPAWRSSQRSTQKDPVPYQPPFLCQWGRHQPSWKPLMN
Outline: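 After a 24-hour chemical exposure of HepG2 cells carrying cis-regulated reporters, reporter mRNA levels are assessed. Quantification uses RT-PCR, 6-FAM labelling and capillary electrophoresis. Gain- or loss-of-signal is fitted against DMSO.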

[7] = ATG_M_19_TRANS: Attagene TRANS-FACTORIAL HepG2 Assay for M19 Transcription Factor (Internal Marker) (AID 2282974); conditions: HepG2 Attagene TRANS-FACTORIAL M19 internal marker reporter
Outline: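 Background-control readout: after 24 h chemical exposure of transfected HepG2 carrying GAL4-driven reporter units, RNA was reverse-transcribed, amplified, fluorescently labeled and sized by capillary electrophoresis; gain-of-signal fit against DMSO.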

[8] = ATG_Hpa5_TRANS: Attagene TRANS-FACTORIAL HepG2 Assay for human GAL4-Hpa5 Hepatocyte Transcription Factor Basal Promoter (AID 2282975); conditions: HepG2 Attagene GAL4-Hpa5 transcription reporter;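 also: hits are increases in reporter mRNA over DMSO baseline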
Outline: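 Basal-promoter GAL4 background control within the HepG2 trans-factorial panel of transiently transfected reporter units. Reporter mRNA is measured 24 h after dosing by RT-PCR and capillary electrophoresis, fitted for gain of signal versus DMSO.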

[9] = molecular target: Bile acid receptor (Homo sapiens) (UniProt Q96RI1); assay: ATG_FXR_TRANS: Attagene TRANS-FACTORIAL HepG2 Assay for Farnesoid X Receptor (FXR) (AID 2282979); conditions: HepG2 Attagene TRANS FXR-GAL4 reporter transcription;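 also: hits raise reporter mRNA above DMSO so AC50 marks FXR activation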
Sequence of Bile acid receptor (Homo sapiens) (Q96RI1 whole entry, looked up, the tested form may be a part): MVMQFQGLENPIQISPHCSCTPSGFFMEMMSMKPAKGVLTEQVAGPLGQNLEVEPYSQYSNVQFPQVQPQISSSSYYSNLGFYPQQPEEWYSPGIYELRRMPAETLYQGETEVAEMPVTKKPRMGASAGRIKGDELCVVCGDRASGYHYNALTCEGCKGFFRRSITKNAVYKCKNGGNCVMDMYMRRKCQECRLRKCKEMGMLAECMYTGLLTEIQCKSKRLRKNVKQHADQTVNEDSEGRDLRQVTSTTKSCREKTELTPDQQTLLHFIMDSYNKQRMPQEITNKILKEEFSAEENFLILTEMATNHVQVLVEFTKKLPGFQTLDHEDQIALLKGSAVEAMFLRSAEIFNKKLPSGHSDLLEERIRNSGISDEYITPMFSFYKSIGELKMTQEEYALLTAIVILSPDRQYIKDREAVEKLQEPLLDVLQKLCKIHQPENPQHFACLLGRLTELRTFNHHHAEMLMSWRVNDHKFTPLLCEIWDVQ
Outline: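 After 24 h chemical treatment of transfected HepG2 cells, GAL4-UAS reporter transcripts driven by an exogenous FXR-GAL4 fusion were measured by RT-PCR and capillary electrophoresis. Increases over DMSO were fitted.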

[10] = molecular target: Oxysterols receptor LXR-alpha (Homo sapiens) (UniProt Q13133); assay: ATG_LXRa_TRANS: Attagene TRANS-FACTORIAL HepG2 Assay for human Liver X Receptor alpha (LXRa) (AID 2282980); conditions: HepG2 Attagene TRANS reporter, LXRa transactivation
Sequence of Oxysterols receptor LXR-alpha (Homo sapiens) (Q13133 whole entry, looked up, the tested form may be a part): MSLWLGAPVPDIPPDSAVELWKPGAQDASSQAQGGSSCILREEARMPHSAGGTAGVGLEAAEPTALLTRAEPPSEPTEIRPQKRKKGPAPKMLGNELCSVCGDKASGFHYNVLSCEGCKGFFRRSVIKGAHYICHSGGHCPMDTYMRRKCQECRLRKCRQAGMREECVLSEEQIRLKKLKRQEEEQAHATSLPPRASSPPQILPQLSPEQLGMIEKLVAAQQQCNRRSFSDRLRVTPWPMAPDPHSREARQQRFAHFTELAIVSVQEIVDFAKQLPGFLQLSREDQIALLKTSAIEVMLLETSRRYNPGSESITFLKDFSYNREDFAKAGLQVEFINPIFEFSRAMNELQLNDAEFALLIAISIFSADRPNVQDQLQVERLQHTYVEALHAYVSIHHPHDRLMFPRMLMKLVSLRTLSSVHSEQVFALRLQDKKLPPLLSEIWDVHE
Outline: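 In this multiplexed TRANS system, compounds act on HepG2 cells carrying GAL4-UAS reporter units and a receptor-GAL4 fusion for 24 h. Induced reporter RNA is amplified, fluorescently labelled and sized by capillary electrophoresis, with DMSO as baseline.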

[11] = molecular target: Oxysterols receptor LXR-beta (Homo sapiens) (UniProt P55055); assay: ATG_LXRb_TRANS: Attagene TRANS-FACTORIAL HepG2 Assay for human Liver X Receptor beta (LXRb) (AID 2282981); conditions: HepG2 Attagene TRANS GAL4-LXRb reporter, mRNA
Sequence of Oxysterols receptor LXR-beta (Homo sapiens) (P55055 whole entry, looked up, the tested form may be a part): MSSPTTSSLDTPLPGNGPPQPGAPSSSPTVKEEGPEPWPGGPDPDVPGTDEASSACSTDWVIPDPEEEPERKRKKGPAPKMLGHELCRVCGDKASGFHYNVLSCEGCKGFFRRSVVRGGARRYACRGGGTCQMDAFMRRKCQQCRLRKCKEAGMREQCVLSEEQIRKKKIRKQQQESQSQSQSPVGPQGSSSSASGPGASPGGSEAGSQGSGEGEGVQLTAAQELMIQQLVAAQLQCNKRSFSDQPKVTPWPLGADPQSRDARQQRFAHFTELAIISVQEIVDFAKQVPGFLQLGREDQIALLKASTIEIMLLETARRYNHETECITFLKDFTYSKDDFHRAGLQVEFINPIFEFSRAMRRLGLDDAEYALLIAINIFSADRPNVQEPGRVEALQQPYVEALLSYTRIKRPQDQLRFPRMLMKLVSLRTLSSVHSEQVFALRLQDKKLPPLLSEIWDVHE
Outline: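 Cells: HepG2, transiently transfected with GAL4-UAS reporter units plus LXRb-Gal4 fusion. Treatment: 24 h. Detection: reporter mRNA by RT-PCR, 6-FAM labelling, HpaI digestion, capillary electrophoresis.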

[12] = ATG_M_32_TRANS: Attagene TRANS-FACTORIAL HepG2 Assay for M32 Transcription Factor (Internal Marker) (AID 2282984); conditions: HepG2 Attagene TRANS M32 internal marker reporter
Outline: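 Using transiently transfected HepG2 cells exposed to test chemicals for 24 h, reporter transcripts are converted to labelled cDNA fragments and quantified by capillary electrophoresis. DMSO defines the activity baseline.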

[13] = molecular target: Nuclear receptor subfamily 4 group A member 2 (Homo sapiens) (UniProt P43354); assay: ATG_NURR1_TRANS: Attagene TRANS-FACTORIAL HepG2 Assay for human Nuclear Receptor Related Protein 1 (NURR1) (AID 2282985); conditions: HepG2 Attagene TRANS reporter, mRNA readout
Sequence of Nuclear receptor subfamily 4 group A member 2 (Homo sapiens) (P43354 whole entry, looked up): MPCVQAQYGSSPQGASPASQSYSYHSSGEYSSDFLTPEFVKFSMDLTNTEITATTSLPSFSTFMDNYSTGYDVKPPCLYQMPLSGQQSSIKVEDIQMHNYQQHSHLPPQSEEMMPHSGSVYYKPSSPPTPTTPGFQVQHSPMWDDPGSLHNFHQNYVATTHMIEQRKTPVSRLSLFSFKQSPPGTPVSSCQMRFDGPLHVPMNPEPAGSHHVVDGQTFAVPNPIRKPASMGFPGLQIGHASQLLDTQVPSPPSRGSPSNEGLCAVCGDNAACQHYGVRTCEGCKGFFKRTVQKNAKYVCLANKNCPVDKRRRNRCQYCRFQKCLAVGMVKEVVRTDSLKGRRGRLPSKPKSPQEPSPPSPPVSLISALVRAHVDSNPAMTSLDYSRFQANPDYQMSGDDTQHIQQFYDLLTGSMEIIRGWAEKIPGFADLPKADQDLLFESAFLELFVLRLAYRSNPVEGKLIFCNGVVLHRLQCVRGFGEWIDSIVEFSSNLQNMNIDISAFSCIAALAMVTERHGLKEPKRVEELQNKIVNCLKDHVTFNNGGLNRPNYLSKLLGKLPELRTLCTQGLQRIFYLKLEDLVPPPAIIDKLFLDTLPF
Outline: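 Cells: HepG2, transiently transfected. Exposure: 24 h. Detection: fluorescence of labelled RT-PCR products separated by capillary electrophoresis; upward fit versus DMSO.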

[14] = molecular target: Nuclear respiratory factor 1 (Homo sapiens) (UniProt Q16656); assay: ATG_NRF1_CIS: Attagene CIS-FACTORIAL HepG2 Assay for human Nuclear Respiratory Factor 1 (NRF1) Orphan Gene (AID 2282987; active = hit-call score of the fitted dose curve at least 0.9, where 1 is the maximum; inactive = score below 0.9); conditions: HepG2 NRF1 cis-element reporter, Attagene multiplex; actives raise or lower the signal
Sequence of Nuclear respiratory factor 1 (Homo sapiens) (Q16656 whole entry, looked up): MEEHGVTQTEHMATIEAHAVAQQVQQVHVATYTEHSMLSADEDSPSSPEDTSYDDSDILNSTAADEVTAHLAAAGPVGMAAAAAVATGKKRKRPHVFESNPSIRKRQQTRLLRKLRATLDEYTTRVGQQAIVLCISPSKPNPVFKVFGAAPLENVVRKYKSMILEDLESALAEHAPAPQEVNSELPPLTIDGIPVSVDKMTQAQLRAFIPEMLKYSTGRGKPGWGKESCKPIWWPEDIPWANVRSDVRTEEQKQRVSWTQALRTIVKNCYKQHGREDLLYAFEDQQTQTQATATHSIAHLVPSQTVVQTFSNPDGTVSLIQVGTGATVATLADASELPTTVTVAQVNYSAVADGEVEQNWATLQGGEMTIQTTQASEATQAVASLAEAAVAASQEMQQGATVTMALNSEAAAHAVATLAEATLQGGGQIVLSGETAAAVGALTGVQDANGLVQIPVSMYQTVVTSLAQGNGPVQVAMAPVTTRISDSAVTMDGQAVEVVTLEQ
Outline: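 Endogenous NRF1-driven reporter transcription in transfected HepG2 cells after 24 h treatment. Readout: RT-PCR products, 6-FAM labelled and resolved by capillary electrophoresis; changes fitted both directions relative to DMSO.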

[15] = molecular target: Estrogen receptor (Homo sapiens) (UniProt P03372); assay: ATG_ERa_TRANS: Attagene TRANS-FACTORIAL HepG2 Assay for human Estrogen Receptor alpha (ERa) (AID 2282970); conditions: HepG2 Attagene TRANS ERa GAL4 reporter, mRNA
Sequence of Estrogen receptor (Homo sapiens) (P03372 whole entry, looked up, the tested form may be a part): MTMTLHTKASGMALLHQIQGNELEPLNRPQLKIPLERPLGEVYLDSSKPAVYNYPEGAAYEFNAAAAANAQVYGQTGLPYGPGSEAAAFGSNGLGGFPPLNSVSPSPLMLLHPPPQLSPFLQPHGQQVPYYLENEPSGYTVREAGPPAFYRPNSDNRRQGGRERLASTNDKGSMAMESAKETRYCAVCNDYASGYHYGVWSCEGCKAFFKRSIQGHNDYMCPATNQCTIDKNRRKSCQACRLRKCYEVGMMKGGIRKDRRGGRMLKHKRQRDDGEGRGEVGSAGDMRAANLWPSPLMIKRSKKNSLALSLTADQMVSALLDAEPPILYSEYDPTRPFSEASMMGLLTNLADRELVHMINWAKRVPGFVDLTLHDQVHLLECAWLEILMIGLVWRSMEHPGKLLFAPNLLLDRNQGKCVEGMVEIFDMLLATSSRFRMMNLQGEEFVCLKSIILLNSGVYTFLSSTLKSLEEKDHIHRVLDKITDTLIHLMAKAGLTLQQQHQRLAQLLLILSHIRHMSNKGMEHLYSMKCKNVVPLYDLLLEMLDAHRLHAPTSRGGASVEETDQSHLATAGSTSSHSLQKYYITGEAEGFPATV
Outline: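 Multiplexed cell-based reporter format in HepG2: chimeric ERa-Gal4 protein drives GAL4-UAS reporter transcription. Fluorescent reporter mRNA quantified by capillary electrophoresis 24 hours after dosing; endpoint fitted as signal gain against DMSO.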

[16] = ATG_GAL4_TRANS: Attagene TRANS-FACTORIAL HepG2 Assay for GAL4 (Internal Marker) (AID 2282976); conditions: HepG2 Attagene TRANS GAL4 internal marker reporter
Outline: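 Liver HepG2 line bearing multiplexed GAL4-UAS reporter constructs; 24 h chemical treatment. Transcripts were quantified as fluorescent fragments on capillary electrophoresis after RT-PCR and HpaI cut, with activity fitted upward from DMSO.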

[17] = molecular target: Hepatocyte nuclear factor 4-alpha (Homo sapiens) (UniProt P41235); assay: ATG_HNF4a_TRANS: Attagene TRANS-FACTORIAL HepG2 Assay for human Hepatocyte Nuclear Factor 4 alpha (HNF4a) (AID 2282982); conditions: HepG2 HNF4a transactivation reporter, mRNA readout
Sequence of Hepatocyte nuclear factor 4-alpha (Homo sapiens) (P41235 whole entry, looked up): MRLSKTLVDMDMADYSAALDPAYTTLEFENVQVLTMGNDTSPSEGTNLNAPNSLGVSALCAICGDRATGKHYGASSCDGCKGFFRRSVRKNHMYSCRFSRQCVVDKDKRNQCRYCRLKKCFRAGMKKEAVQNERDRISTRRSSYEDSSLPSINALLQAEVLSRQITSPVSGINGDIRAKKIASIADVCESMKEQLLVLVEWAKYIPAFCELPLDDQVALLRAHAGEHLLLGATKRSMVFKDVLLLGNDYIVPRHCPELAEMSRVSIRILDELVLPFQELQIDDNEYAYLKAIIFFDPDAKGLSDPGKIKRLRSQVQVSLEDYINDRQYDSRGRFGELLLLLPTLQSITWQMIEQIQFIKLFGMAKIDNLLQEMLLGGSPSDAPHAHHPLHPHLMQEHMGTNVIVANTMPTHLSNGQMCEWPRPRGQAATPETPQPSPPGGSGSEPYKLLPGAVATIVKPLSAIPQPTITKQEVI
Outline: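 Transfected HepG2 reporter cells are dosed for 24 h; reporter RNA is reverse-transcribed, amplified, fluorescently labelled and HpaI-digested before CE sizing. Positive-direction fit against DMSO.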

[18] = ATG_M_06_TRANS: Attagene TRANS-FACTORIAL HepG2 Assay for M06 Transcription Factor (Internal Marker) (AID 2282983); conditions: HepG2 Attagene TRANS M06 internal marker reporter;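 also: reporter transcript level by RT-PCR then capillary electrophoresis fluorescence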
Outline: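 Internal-marker background readout from a multiplexed TRANS reporter system in HepG2; 24 h dosing; mRNA induction quantified by RT-PCR plus capillary electrophoresis fluorescence; DMSO as negative control and baseline.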

[19] = molecular target: Androgen receptor (Homo sapiens) (UniProt P10275); assay: ATG_AR_TRANS: Attagene TRANS-FACTORIAL HepG2 Assay for human Androgen Receptor (AR) (AID 2282973); conditions: HepG2 Attagene TRANS-FACTORIAL AR reporter transcription
Outline: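 Chimeric nuclear receptor–Gal4 activity was assessed in human HepG2 hepatocytes after 24 h chemical dosing. Induced reporter mRNA was detected via labelled RT-PCR fragments on capillary electrophoresis, and gain of signal was analysed against DMSO.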

[20] = molecular target: Transcriptional activator Myb (Homo sapiens) (UniProt P10242); assay: ATG_Myb_CIS: Attagene CIS-FACTORIAL HepG2 Assay for human Myeloblastosis (Myb) Proto-Oncogene Transcription Factor (AID 2282986; active = hit-call score of the fitted dose curve at least 0.9, where 1 is the maximum; inactive = score below 0.9); conditions: HepG2 Attagene CIS-FACTORIAL Myb reporter transcription; actives raise or lower the signal
Sequence of Transcriptional activator Myb (Homo sapiens) (P10242 whole entry, looked up): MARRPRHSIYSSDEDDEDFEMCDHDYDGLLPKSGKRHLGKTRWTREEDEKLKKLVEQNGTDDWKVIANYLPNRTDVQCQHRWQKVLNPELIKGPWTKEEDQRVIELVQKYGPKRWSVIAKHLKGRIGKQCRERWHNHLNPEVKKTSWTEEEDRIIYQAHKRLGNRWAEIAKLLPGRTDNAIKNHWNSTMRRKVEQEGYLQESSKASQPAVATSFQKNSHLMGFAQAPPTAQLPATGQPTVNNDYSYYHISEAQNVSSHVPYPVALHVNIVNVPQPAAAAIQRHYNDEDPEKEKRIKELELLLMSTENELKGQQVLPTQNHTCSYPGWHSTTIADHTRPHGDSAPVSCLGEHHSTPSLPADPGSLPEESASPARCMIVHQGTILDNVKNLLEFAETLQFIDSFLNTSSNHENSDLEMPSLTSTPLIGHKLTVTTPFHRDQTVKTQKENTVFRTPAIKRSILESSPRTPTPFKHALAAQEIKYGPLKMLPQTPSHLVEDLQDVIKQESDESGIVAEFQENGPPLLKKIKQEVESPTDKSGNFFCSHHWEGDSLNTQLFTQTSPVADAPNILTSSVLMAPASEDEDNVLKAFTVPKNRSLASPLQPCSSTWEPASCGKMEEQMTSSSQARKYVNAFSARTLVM
Outline: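 Reporter mRNA is quantified by RT-PCR and capillary electrophoresis 24 h after dosing HepG2 cells transfected with cis-regulated reporter units, which track endogenous transcription factor activity. Gain and loss of signal are fitted versus DMSO baseline.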

Measured: AC50

CCOc1nc(F)cc2nc(S(=O)(=O)Nc3c(Cl)cccc3Cl)nn12
not listed: [15] | [16] | [17] | [18] | [19] | [20]
inactive: all other assays above

Cc1c(COC(=O)[C@@H]2[C@H](/C=C(\Cl)C(F)(F)F)C2(C)C)cccc1-c1ccccc1
active: [4] 12.6 µM | [15] 14.9 µM
not listed: [9] | [10] | [11] | [19] | [20]
inactive: all other assays above

COC(=O)NS(=O)(=O)c1ccc(N)cc1
inactive: [1] | [2] | [3] | [4] | [5] | [6] | [11] | [18] | [14]

Cc1cc(C)nc(Nc2ccccc2)n1
active: [4] 14.9 µM
not listed: [7] | [9] | [13] | [16] | [17] | [19] | [20]
inactive: all other assays above

CC1(C)CCC(=Cc2ccc(Cl)cc2)C1(O)Cn1cncn1 (centres undefined)
active: [4] 8.04 µM
not listed: [8] | [9] | [17] | [19] | [20]
inactive: all other assays above

CO/N=C(/C1=NOCCO1)c1ccccc1Oc1ncnc(Oc2ccccc2Cl)c1F
active: [6] 0.574 µM | [14] 5.54 µM
not listed: [4] | [8] | [16] | [17] | [18] | [19] | [20]
inactive: all other assays above

CCCCOCN(C(=O)CCl)c1c(CC)cccc1CC
active: [4] 0.5 µM
not listed: [1] | [8] | [16] | [17] | [18]
inactive: all other assays above

CCN(CC)C(=O)C(C)Oc1cccc2ccccc12 (centres undefined)
active: [15] 29.8 µM
not listed: [4] | [9] | [16] | [17] | [19]
inactive: all other assays above
